Experimental findings from PubChem BioAssay (NCI) are described below.

Some test systems named below: HCT-15 colon; HT29 colon; SNB-75 CNS; SNB-19 CNS; U251 CNS; PC-3 prostate; UACC-62 melanoma; LOX IMVI melanoma; SK-MEL-28 melanoma; SK-MEL-2 melanoma; EKVX NSCLC; SN12C renal; UO-31 renal; TK-10 renal; ACHN renal; CAKI-1 renal; A498 renal; CCRF-CEM leukemia; MOLT-4 leukemia; SK-MEL-5 melanoma.
Holding throughout (test): NCI-60 one-dose screen, 48 h (100 = growth as untreated, 0 = no growth, -100 = all killed)
Details in all cases: 10 µM unless noted

SMILES strings stand for the structures. The panel holds about 83,000 compounds, 20% with a hit somewhere; the sample as a whole holds those more often.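 Treatment: one concentration, 48 hours, 96-well format. Scoring: percent growth, with anything below 10 considered active.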 A number with no mark means an inactive call. Calls of active or inactive are those of the source.

Take `Cc1c2cnccc2c(C)c2c1c1cc(C3OCCCO3)ccc1n2C`: the growth in the test on HCT-15 colon was 1.16% (active); with HT29 colon, 1.09% (active); with SNB-75 CNS it was -23% (active); with SNB-19 CNS, -3.48% (active); in the test with U251 CNS, -1.98% (active); in the test with PC-3 prostate it was 2.08% (active). In addition, the growth was -43.6% (active) in the test on UACC-62 melanoma; -23.6% (active) in the test on LOX IMVI melanoma; -29.6% (active) with SK-MEL-28 melanoma; -67.5% (active) in the test on SK-MEL-2 melanoma; 3.53% (active) in the test on EKVX NSCLC; -10.2% (active) in the test on SN12C renal. In addition, the growth was -7.3% (active) in the test on UO-31 renal; -14.5% (active) in the test on TK-10 renal; -12.1% (active) in the test with ACHN renal; 8.13% (active) with CAKI-1 renal; -56.6% (active) in the test with A498 renal; -6.77% (active) with CCRF-CEM leukemia. Further, the growth with MOLT-4 leukemia was -4.85% (active).
Take `N=C(N)c1ccc(-c2ccc(-c3ccc(F)cc3)s2)s1`: the growth in the test on HCT-15 colon was -74.2% (active); with HT29 colon, -76.1% (active); in the test with SNB-75 CNS, 81%; in the test with SNB-19 CNS, -57.5% (active); with U251 CNS it was -89.7% (active); in the test on PC-3 prostate it was -24.2% (active). The growth in the test on SK-MEL-5 melanoma was 77.6%; with UACC-62 melanoma it was -67.9% (active); in the test on LOX IMVI melanoma it was -67.2% (active); in the test with SK-MEL-28 melanoma, 83.5%; in the test with SK-MEL-2 melanoma, 73.6%; with EKVX NSCLC, 41.4%. The growth was -32.6% (active) in the test with UO-31 renal; 28.5% in the test on TK-10 renal; -73.7% (active) in the test with ACHN renal; 0.453% (active) in the test on CAKI-1 renal; 58.9% in the test on A498 renal; -33.6% (active) in the test with CCRF-CEM leukemia. In the test on MOLT-4 leukemia, the growth was -44.2% (active).
For `O=C(O)C1CN(c2cccc(Cl)c2)N(c2cccc(Cl)c2)C1=O` (stereo not given), the growth with HCT-15 colon is 91.8%; with HT29 colon, 96.2%; in the test on SNB-75 CNS, 76.9%; in the test with SNB-19 CNS it was 82.8%; in the test on U251 CNS, 102%; with SK-MEL-5 melanoma it was 98%. The growth was 88.5% in the test on UACC-62 melanoma; 88.7% in the test on LOX IMVI melanoma; 93.1% in the test with SK-MEL-28 melanoma; 94.7% in the test with SK-MEL-2 melanoma; 96.9% in the test with EKVX NSCLC; 89% with SN12C renal. Also, the growth in the test on UO-31 renal is 72.2%; in the test on TK-10 renal, 105%; in the test on ACHN renal, 95.6%; in the test on CAKI-1 renal it was 92.8%; in the test with A498 renal, 110%; in the test with CCRF-CEM leukemia, 107%.
For `Cc1nc2ccccc2c(/C=C/c2ccc(C(F)(F)F)cc2)c1C(=O)/C=C/c1ccccc1`, the growth was -49.4% (active) with HCT-15 colon; -29.2% (active) with HT29 colon; 31.3% in the test with SNB-75 CNS; -66.5% (active) with SNB-19 CNS; -84.1% (active) with U251 CNS; 12% in the test on PC-3 prostate. The growth in the test with UACC-62 melanoma is -39.8% (active); in the test on LOX IMVI melanoma, -92.2% (active); in the test on SK-MEL-28 melanoma it was -52.2% (active); with SK-MEL-2 melanoma it was -43.6% (active); with EKVX NSCLC, 8.76% (active); in the test with SN12C renal, -25.9% (active). Also, the growth is -96.1% (active) in the test on UO-31 renal; 7.75% (active) in the test on TK-10 renal; -54.6% (active) in the test on ACHN renal; 0.887% (active) with CAKI-1 renal; -31.4% (active) with A498 renal; 5.84% (active) in the test on CCRF-CEM leukemia. In addition, the growth with MOLT-4 leukemia is 4.86% (active).
For `COc1cc(-c2nc(SCCC(C)C)nc(N3CCOCC3)c2C#N)cc(OC)c1OC`, the growth in the test on HCT-15 colon was 68.3%; in the test on HT29 colon it was 19.2%; with SNB-75 CNS, 53.4%; with SNB-19 CNS, 65.8%; in the test on U251 CNS, 5.83% (active); in the test on PC-3 prostate it was 62.3%. Moreover, the growth was 91.4% with UACC-62 melanoma; 83.2% in the test on LOX IMVI melanoma; 108% in the test with SK-MEL-28 melanoma; 116% in the test with SK-MEL-2 melanoma; 100% in the test with EKVX NSCLC; 54.9% with SN12C renal. Further, the growth with UO-31 renal was 73.9%; with TK-10 renal, 46.5%; in the test on ACHN renal, 101%; with CAKI-1 renal, 76.2%; in the test with A498 renal, 108%; in the test with CCRF-CEM leukemia, 78.8%.
Take `CCN(CC)CCCC(C)Nc1ccc2cc(OC)ccc2n1` (stereo not given): the growth in the test on HCT-15 colon was 103%; in the test with HT29 colon, 106%; with SNB-75 CNS it was 89.8%; in the test on SNB-19 CNS, 106%; with U251 CNS, 97.9%; in the test with PC-3 prostate, 95.4%. For the same compound, the growth is 108% in the test on UACC-62 melanoma; 102% in the test on LOX IMVI melanoma; 108% in the test with SK-MEL-28 melanoma; 116% in the test with SK-MEL-2 melanoma; 91.4% in the test on EKVX NSCLC; 104% with SN12C renal. Also, the growth with UO-31 renal was 91.3%; with TK-10 renal it was 106%; in the test with ACHN renal it was 107%; in the test with CAKI-1 renal, 101%; in the test with CCRF-CEM leukemia, 107%; with MOLT-4 leukemia, 116%.
Consider `COc1ccc(-c2cn(-c3ccc(Cl)cc3)c(SCC(=O)c3ccc([N+](=O)[O-])cc3)n2)cc1`, for which the growth in the test with HCT-15 colon is 92.7%; with HT29 colon it was 89.6%; in the test on SNB-75 CNS, 39%; in the test on SNB-19 CNS, 52.3%; in the test with U251 CNS, 60.6%; in the test with PC-3 prostate, 73.7%. Besides, the growth in the test with UACC-62 melanoma was 68.7%; in the test with LOX IMVI melanoma, 89.1%; in the test with SK-MEL-28 melanoma, 95.8%; with SK-MEL-2 melanoma, 73.6%; in the test on EKVX NSCLC, 95%; in the test on SN12C renal it was 78.3%. Further, the growth in the test on UO-31 renal was 82.5%; in the test on TK-10 renal, 55.9%; with ACHN renal it was 81.5%; in the test on CAKI-1 renal, 76.1%; with A498 renal, 85.2%; in the test with CCRF-CEM leukemia, 93.8%. Besides, the growth in the test with MOLT-4 leukemia was 83.5%.
